Laboratory results taken from article PMC7819943, “Rice protein-binding microarrays: a tool to detect cis-acting elements near promoter regions in rice”.
Whole data set: some 68,000 sequences, median “fluorescence intensity (a.u.)” near 9,100, cut for the highest 2% near 16,000. For the sample, the highest values were picked, then their nearest neighbours and some sequences at random.

The sequences below were run against OsWRKY34 (Oryza sativa, UniProt Q0JBA9 1-250) (assay: protein-binding microarray (RPBM); PBS, 2% BSA, 51.3 ng/ul salmon testes DNA, 50 uM zinc acetate, 200 nM TF, 25 C, 1 h; high values mean tight binding). Conditions: protein: recombinant; tags: N-terminal polyhistidine and DsRed monomer fusion (pET32a); label: CyDye5-dUTP incorporated in the synthesized complementary strand; 3' TTTTT single-stranded linker to array surface; dsDNA, one strand shown.
OsWRKY34, sequence (Q0JBA9 entry or part of it): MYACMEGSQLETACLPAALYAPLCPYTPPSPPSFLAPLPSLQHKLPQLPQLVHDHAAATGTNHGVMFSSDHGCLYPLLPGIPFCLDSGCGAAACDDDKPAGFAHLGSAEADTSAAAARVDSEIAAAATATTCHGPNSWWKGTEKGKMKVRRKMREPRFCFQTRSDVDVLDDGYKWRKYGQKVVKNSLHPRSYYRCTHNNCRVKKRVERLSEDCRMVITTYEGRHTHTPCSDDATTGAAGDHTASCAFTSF
Summary of the method: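 Per-feature fluorescence intensity (arbitrary units), read on an Axon 4000B scanner, is the binding signal. Transcription factors carrying an N-terminal polyhistidine tag and DsRed fusion were expressed in E. coli BL21-CodonPlus and purified on Ni–NTA. A custom Agilent array, made double-stranded by primer extension with Cy5-dUTP and blocked with 2% BSA, was incubated with 200 nM protein in PBS, 2% BSA, salmon testes DNA and 50 µM zinc acetate at 25 °C for 1 h and then washed.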

Sequence	binding signal
GGGCGCGATGGGTTGGGGTGTGTTTCCGTGGATTGATGACCGGAGTCACCTAGTGCAG	21100 fluorescence intensity (a.u.)
CCCATTCTAGATATTAACTACTAATCTGACTCTATTTTTTCGGAGTCACCTAGTGCAG	8880 fluorescence intensity (a.u.)
CTTCTTCTTCTTCTTCTTCTTGGTCCGGAGAGAGTAGAGACGGAGTCACCTAGTGCAG	8090 fluorescence intensity (a.u.)
CTCCCGCCGTCTCCGTCACCGTCTACCGTTTGCTCCAGTGCGGAGTCACCTAGTGCAG	9530 fluorescence intensity (a.u.)
GACTGATTTGTTTTTTTTTTCTCCCGGTTTTTTCGACGGACGGAGTCACCTAGTGCAG	9270 fluorescence intensity (a.u.)
TGCCTCCTTTTGTTTTGCGTCTCCTTATCAGAGTGGATTGCGGAGTCACCTAGTGCAG	8350 fluorescence intensity (a.u.)
TACCTCATTCCCTAAATGTTTGACGCCGTTGACTTTTTTACGGAGTCACCTAGTGCAG	17500 fluorescence intensity (a.u.)
AAATTTATTGTTTGGCTGGAAGACGTGGGGTTTTAAGAGGCGGAGTCACCTAGTGCAG	8370 fluorescence intensity (a.u.)
AATTGACTTTTTTATGCTAATTTTCCCTCTAATTACTTGTCGGAGTCACCTAGTGCAG	18400 fluorescence intensity (a.u.)
CTATATCGCACGTACTCCGGTACCAACGATCCTATACCATCGGAGTCACCTAGTGCAG	9910 fluorescence intensity (a.u.)
TATATACTCCCTCCATATTTTAATGTATGACGCCGTTGACCGGAGTCACCTAGTGCAG	9880 fluorescence intensity (a.u.)
GATGTCTCTCTTTTTTTTTTTGGTTTGGGTTGTCACTTTTCGGAGTCACCTAGTGCAG	9400 fluorescence intensity (a.u.)
TTTTCTTTGCTTTTCGGTTTCGTTCTCCGTTTTGGTTTTTCGGAGTCACCTAGTGCAG	12400 fluorescence intensity (a.u.)
CATCGACTACCTGCCATTCTTCTACTCCAGGGTCTTCTCGCGGAGTCACCTAGTGCAG	9510 fluorescence intensity (a.u.)
AAGACATTGCATCAACCGTCTTGCCAATCTATGTTTTCTACGGAGTCACCTAGTGCAG	8280 fluorescence intensity (a.u.)
TGTCAGGTCAAATCGGGGAGGCGGGGTGCGTACCAACGGTCGGAGTCACCTAGTGCAG	11900 fluorescence intensity (a.u.)
CTGAACATGTTGTTCAGTTGGCCTCGTTTTCTCACCTTTGCGGAGTCACCTAGTGCAG	9320 fluorescence intensity (a.u.)
ACTTTGTCCACCCATTTTGTGTTGTCTCGTTGTTTCTATTCGGAGTCACCTAGTGCAG	17000 fluorescence intensity (a.u.)
GCCCGCGCCGTCTACCAGGACGCCGACGTCTACCTCCTCGCGGAGTCACCTAGTGCAG	8470 fluorescence intensity (a.u.)
ACATCCTTCTGGGTTGATTTTTTTCTATAGAGGGGTAGGTCGGAGTCACCTAGTGCAG	8590 fluorescence intensity (a.u.)
TCTTTCCTGTTTCCGCTTGGTTTTCCGGTGTTTATTTTGTCGGAGTCACCTAGTGCAG	14200 fluorescence intensity (a.u.)
AATGTGGGAGAAGGGGAGGAGAGAGGGGAGGGGAGGGGACCGGAGTCACCTAGTGCAG	16500 fluorescence intensity (a.u.)
TTCGTGTTTTGCTGGAGTTGGAGTTGCTGCATTGGGTTTACGGAGTCACCTAGTGCAG	10700 fluorescence intensity (a.u.)
TGGTCTTGCTGGTTGCTGCGTATTTGGCTGTATTGGTTATCGGAGTCACCTAGTGCAG	8380 fluorescence intensity (a.u.)
ATACTTCCTTTCTGTTTCCAGTGTCTCTCTTCATGCACTCCGGAGTCACCTAGTGCAG	10700 fluorescence intensity (a.u.)
TTAGATTTTTCTTACAACCATTTGCATTGATTTTTTTTTTCGGAGTCACCTAGTGCAG	8960 fluorescence intensity (a.u.)
CGCCGCCGCTCGCCGACGTCGCCGCCATCGCCATTACAGCCGGAGTCACCTAGTGCAG	8980 fluorescence intensity (a.u.)

Sequence	binding signal
GGGTTGGTCCGCGTTCTTGCCTCCTGGTTGGCCGATGTTTCGGAGTCACCTAGTGCAG	15700 fluorescence intensity (a.u.)
ACACCGTTGACTTTTTAGTACGTATTTGACCATTCGTCTTCGGAGTCACCTAGTGCAG	36700 fluorescence intensity (a.u.)
CGAGGGTTTGGGAGTCGGGGAATTCGGGGTTTGGGGCCGCCGGAGTCACCTAGTGCAG	26700 fluorescence intensity (a.u.)
CTGTTGACTTTTTCTTATATGTTTGACCATTCGTCTTATTCGGAGTCACCTAGTGCAG	24600 fluorescence intensity (a.u.)
CAAACGTTGGAAAAAAGTCAACGGCGTCATATATTTTAATCGGAGTCACCTAGTGCAG	15800 fluorescence intensity (a.u.)
GCAAACTTTATTGCTCCGCGTTCTTCCTTTCTCTGTGTTTCGGAGTCACCTAGTGCAG	8910 fluorescence intensity (a.u.)
CCTGTTACCTGTTTGGCTGACTTGGTCAAACACAACTCACCGGAGTCACCTAGTGCAG	9460 fluorescence intensity (a.u.)
TTAATCTTCACGCGTTTGCTTACTCCTATATATATATGTACGGAGTCACCTAGTGCAG	9730 fluorescence intensity (a.u.)
TTCACTATTGGGTGTTTTTGTCTCGATTCACCTTCATCGTCGGAGTCACCTAGTGCAG	8840 fluorescence intensity (a.u.)
TCCGTCCCTAAATATTTGACGCCGTTGACTTTTTAACACACGGAGTCACCTAGTGCAG	35700 fluorescence intensity (a.u.)
AGGGATGGTTGGACTTATTTCTTTCGCGTTTTCCTTGGGTCGGAGTCACCTAGTGCAG	10900 fluorescence intensity (a.u.)
TCATCATGTGACCGACCACCGCATCCTCAGTTGACCCAGTCGGAGTCACCTAGTGCAG	8640 fluorescence intensity (a.u.)
CCCACATCAAAACCTTGAATTTTCACAGTTTCTTGCATTTCGGAGTCACCTAGTGCAG	9890 fluorescence intensity (a.u.)
ACTCACTGTTGCCTGTTGGTTTGTTGTCAGTAGCGCTAGGCGGAGTCACCTAGTGCAG	8370 fluorescence intensity (a.u.)
CCGGTCCTTCACCCACTTCAGCTTCACGTTCACCAGCGTCCGGAGTCACCTAGTGCAG	10200 fluorescence intensity (a.u.)
CATTTTTCTAATTACAAAGTCCATTTCTTTTTATGTTTTCCGGAGTCACCTAGTGCAG	8830 fluorescence intensity (a.u.)
AAACAATCCGACGGCCCGTATTCCGTGGTCCACGGCCACGCGGAGTCACCTAGTGCAG	9020 fluorescence intensity (a.u.)
ATTGTGGACTGTTTGACCTCCAGTTTGGACTGTAGGAATTCGGAGTCACCTAGTGCAG	8060 fluorescence intensity (a.u.)
GTTTTTTAATAGATAACGCCGTTGACTTTTTTTCACATGTCGGAGTCACCTAGTGCAG	21500 fluorescence intensity (a.u.)
CATGTGTGGTGAGCATATTTGTTTGTACTGTTGTATTTTACGGAGTCACCTAGTGCAG	9560 fluorescence intensity (a.u.)
ATGTAGATGTGGTCATGTGGGTGCTATCTGTGTGGGTGATCGGAGTCACCTAGTGCAG	9360 fluorescence intensity (a.u.)
ATTCGATTTTCTTGCACCTAAACACATGCAACCCATCATTCGGAGTCACCTAGTGCAG	10100 fluorescence intensity (a.u.)
GCGCAAACGCTCGAATTTTTGGTTTTGATCCATATGCATACGGAGTCACCTAGTGCAG	8580 fluorescence intensity (a.u.)
TGCTGCTGCTGTTGTTCGTGTATTGCTCCATCTGTGCACGCGGAGTCACCTAGTGCAG	9920 fluorescence intensity (a.u.)
TTGGTGGGTGGCGCGGTGGCCGGACCTGGGGTGGTGGGCGCGGAGTCACCTAGTGCAG	15900 fluorescence intensity (a.u.)
CCCTTTACTTGATTTTCTGCTGGTTGGTTTATCTTTTATTCGGAGTCACCTAGTGCAG	19600 fluorescence intensity (a.u.)
TTTGACGTTTTTTCTCGCTGCTATTATCTCCAGGGTGGGGCGGAGTCACCTAGTGCAG	17200 fluorescence intensity (a.u.)
